# Screens (PubChem BioAssay)
# This is a sample that favours compounds with a hit; in the whole collection about 7.3% have one here.
# Tau fluor cs: counter-screen for tau fibril formation inhibitors | 0.93% of 280,000 active | tau K18 P301L Alexa594 fluorescence, heparin fibrillization | Potency, µM (series often up to 57.7 µM); note: nearly all actives have a fitted effect of over 55% in size
#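 Human K18 P301L tau (15 uM unlabeled plus 0.24 uM Alexa 594-labeled, final) in 100 mM sodium acetate pH 7 was mixed with compound and 20 uM heparin and incubated 6 hr at 37 C.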
# RORg inh: inhibitors of mouse ROR gamma transcriptional activity; 5.4% of 310,000 active; Drosophila S2 Gal4-RORgamma UAS-luciferase reporter, 20 h; Potency, µM (series often up to 53.6 µM), hits mostly inhibitors; P51450; note: nearly all actives have a fitted effect of over 60% in size
# Target sequence (P51450 whole entry, looked up, the tested form may be a part): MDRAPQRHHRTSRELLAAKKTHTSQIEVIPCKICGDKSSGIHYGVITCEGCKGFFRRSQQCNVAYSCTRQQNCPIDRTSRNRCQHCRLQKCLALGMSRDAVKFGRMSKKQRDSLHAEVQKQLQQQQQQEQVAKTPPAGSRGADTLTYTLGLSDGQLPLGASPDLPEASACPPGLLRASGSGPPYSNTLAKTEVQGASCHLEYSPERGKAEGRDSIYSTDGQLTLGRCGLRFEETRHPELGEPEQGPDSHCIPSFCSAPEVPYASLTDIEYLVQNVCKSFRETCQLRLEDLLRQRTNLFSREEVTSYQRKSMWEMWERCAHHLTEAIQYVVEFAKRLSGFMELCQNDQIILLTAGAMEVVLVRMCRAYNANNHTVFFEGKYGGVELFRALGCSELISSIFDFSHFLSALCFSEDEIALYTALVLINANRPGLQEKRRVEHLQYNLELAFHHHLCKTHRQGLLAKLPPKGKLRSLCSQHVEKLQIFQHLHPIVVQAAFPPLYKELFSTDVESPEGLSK
#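 Schneider cells (Drosophila), stable Gal4 DBD–ROR gamma + UAS-luc; 1 hr cmpd preincubation; Cu2+ induction 700 uM final; 20 hr ambient; luminescence.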
# Gal4-VP16 FLuc: Gal4-VP16 reporter inhibition counter-screen; Drosophila S2 Gal4-VP16 UAS-luciferase, luminescence, 20 h; Potency, µM (titrated, usually from 53.6 µM), usual class: inhibitors; 3.5% of 310,000 active; AID 2546;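 note: Gal4-VP16 expression switched on by copper sulfate through the metallothionein promoter; nearly all actives have a fitted effect of over 50% in size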
# Tau fibril ThT: blocks human tau fibril formation measured by thioflavin T; recombinant tau K18 P301L (four-repeat tau fragment), heparin-induced fibrillization, ThT fluorescence; P10636; Potency, µM (highest dose often 57.4 µM), usual class: inhibitors; AID 1460; 2.1% of 270,000 active; note: nearly all actives have a fitted effect of over 55% in size
# Target sequence (P10636 561-689 P618L limits assumed): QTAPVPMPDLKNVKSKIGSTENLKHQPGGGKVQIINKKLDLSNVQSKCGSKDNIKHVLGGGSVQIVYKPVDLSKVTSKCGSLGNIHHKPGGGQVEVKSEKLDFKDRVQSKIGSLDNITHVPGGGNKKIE
#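 K18 P301L tau (15 uM + 0.24 uM Alexa 594-tagged), heparin 20 uM, NaOAc pH 7, 6 h 37 C; ThT 30 uM, 1 h RT, ex 450/em 510 nm.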
# Tau FP inhib: tau fibrillization inhibition (FP); P10636; Potency, µM (highest dose often 57.7 µM), hits mostly inhibitors; K18 P301L tau heparin fibrillization, Alexa594 FP, 6 h; AID 1468; 0.39% of 280,000 active; note: nearly all actives have a fitted effect of over 55% in size
#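 Recombinant K18 P301L […], labeled with Alexa 594 at 0.24 uM over 15 uM unlabeled; heparin inducer 20 uM final; 37 C, 6 hr; FP endpoint.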
# Hits are given with their value; – = inactive; ? = inconclusive; · = no result shown; [ ] = another dose, or the depositor's remark. Calls come from the whole dose curve; as a rule, active = well fitted curve in the direction sought with a large enough effect; inconclusive = small, poorly fitted or top-dose-only effect, or another doubt; inactive = no such curve, though single readings can be large; an effect the other way counts as inactive or inconclusive.
SMILES,Tau fluor cs,RORg inh,Gal4-VP16 FLuc,Tau fibril ThT,Tau FP inhib
COc1ccccc1C(NC(C)=O)c1cc(Cl)c2cccnc2c1O (configuration not stated),·,2.24µM,2.82µM,·,·
CCOC(=O)c1sc(NC(=O)CSc2nnc(Cc3ccccc3)o2)c(C#N)c1C,?,–,–,28µM,?
COCc1nc2oc3ccccc3c(=O)c2cc1C(=O)OC,·,–,–,·,·
O=C(Nc1ccc(Cl)cc1)Nc1ccc(N2CCCC2)c(S(=O)(=O)Nc2ccccc2Cl)c1,2.8µM[quencher],–,?,–,?
CC(=O)c1cccc(NC(=O)c2ccc(-c3ccccc3[N+](=O)[O-])o2)c1,?,?,7.1µM,?,–
CN[C@H]1[C@@H](O[C@@H]2[C@H](O[C@@H]3[C@@H](O)[C@@H](O)[C@@H](N=C(N)N)[C@@H](O)[C@@H]3N=C(N)N)O[C@H](C)[C@@]2(O)C=O)O[C@@H](CO)[C@@H](O)[C@H]1O,·,–,–,·,·
CCC(=O)O[C@@H]1[C@H](C)O[C@H](O[C@H]2[C@@H](N(C)C)[C@H](O)[C@@H](O[C@@H]3[C@@H](CC=O)C[C@@H](C)[C@@H](O)/C=C\C=C/C[C@@H](C)OC(=O)C[C@@H](OC(=O)CC)[C@H]3OC)O[C@H]2C)C[C@]1(C)O,·,–[2.98 µM],–,·,·
CCC(=O)O[C@@H](OP(=O)(CCCCc1ccccc1)CC(=O)N1C[C@H](C2CCCCC2)C[C@H]1C(=O)O)C(C)C (some centres not stated),·,–,–,·,·
CCOC(=O)C1(CC2CCCCO2)CCN(Cc2nc3ccccc3[nH]2)CC1 (configuration not stated),–,–,–,–,–
COc1ccc(C(=O)NC(c2ccc(Cl)cc2)c2cc(Cl)c3cccnc3c2O)cc1 (configuration not stated),–,·,·,–,–
Cn1cc(-c2nc3cnc(OCc4ccccc4)nc3n(CCC#N)c2=O)c2ccccc21,·,–,–,·,·
O=C(Nc1nnc(-c2cccnc2)o1)c1cccc([N+](=O)[O-])c1,–,0.794µM,1.12µM,?,–
COc1ccc(-c2csc(NC(=S)NC(=O)c3cc4ccccc4o3)n2)cc1Br,·,–,–,·,·
C=C(C)C1CC=C(C)/C(=N/NC(=O)COc2ccc(C)cc2)C1 (configuration not stated),–,?,–,–,–
Cc1ccccc1C(=O)NNc1ncnc2c1cnn2-c1cccc(Cl)c1,–,·,·,–,–
CCOC(=O)NC(=S)Nc1cccc(NC(=S)NC(=O)OCC)c1,–,7.1µM,?,–,–
CCc1ccc(S(=O)(=O)/N=C2\C=C(NS(=O)(=O)c3ccccc3)C(=O)c3ccccc32)cc1,·,–,–,·,·
CN1CCN(C(=S)Nc2ccccc2Cl)CC1,–,–,–,–,–
COc1ccccc1CNC(=O)c1ccc2nc(-c3ccccc3)c(-c3ccccc3)nc2c1,–,·,·,–,–
O=C(COc1ccc(Cl)cc1)NN=C1CCCCCCC1,·,8.9µM,–,·,·
Cc1nn(Cc2cccc(C(=O)N3N=C(C(F)F)CC3(O)C(F)F)c2)c(C)c1[N+](=O)[O-] (configuration not stated),–,?,–,–,–
COc1cc(/C=N/NC(=O)c2ccc(COc3cc(C)ccc3C(C)C)cc2)cc(OC)c1O,?,?,16µM,?,?
NC(=S)C1COc2ccccc2O1 (configuration not stated),–,12.6µM,–,–,–
CCOc1ccccc1NC(=O)c1c(NCc2ccc(C)o2)sc2c1CCCCC2,–,·,·,?,–
CC(=O)N1CCc2cc(S(=O)(=O)CCC(=O)NCCc3ccccc3)ccc21,·,–,–,·,·
SMILES,Tau fluor cs,RORg inh,Gal4-VP16 FLuc,Tau fibril ThT,Tau FP inhib
CC(C)CC(=O)NC(c1cccs1)c1ccc2cccnc2c1O (configuration not stated),–[2.34 µM],–,–,–,–[2.34 µM]
CC(=O)c1c(C)[nH]c(C(=O)Nc2ccc(C)c(S(=O)(=O)N(C)C)c2)c1C,–,–,–,–,–
CCCCc1ccc(NC(=O)C(C)CC)cc1 (configuration not stated),–,1.4µM,4µM,–,–
COc1ccc(CCN2CC(C(=O)NCc3nc(C)c(C)s3)CCC2=O)cc1 (configuration not stated),·,–,–,·,·
Brc1ccc(Cn2c(-c3cncs3)nc3ccccc32)cc1,–,?,6.3µM,–,–
CC(C)(C)C(=O)COC(=O)c1ccc2c(c1)C(=O)N(Cc1ccco1)C2=O,·,–,–,·,·
c1ccc(Cn2c(-c3cncs3)nc3ccccc32)cc1,–,–,–,–,–
COc1cccc(-c2nn(C)c3sc(C(=O)NCc4ccc(C)o4)cc23)c1,–,–,20µM,–,–
Cc1nn(C)c2c1c(C(F)(F)F)cc(=O)n2Cc1cccc(Br)c1,–,·,·,–,–
CCc1c(C(=O)N/N=C/c2ccco2)nnn1-c1nonc1N,·,?,–,·,·
COc1cccc(NC(=O)Cn2c(=O)n(Cc3ccc(C(=O)NCc4ccc5c(c4)OCO5)cc3)c(=O)c3ccccc32)c1,?,·,·,–,25µM
CCNC(=S)Nc1ccc(Cl)cc1Cl,–,11.2µM,–,–,–
Cc1ccsc1/C=N\NC(=O)CC(=O)NCc1ccccc1,–,–,–,–,–
COc1ccc(CCNC(=S)Nc2cc(C)cc(C)c2)cc1,?,7.08µM,12.6µM,–,–
CCc1nnc(NC(=O)CSc2nc3c(cc2C#N)CCCC3)s1,–,–,–,3.16µM,–
CCC(CC)C(=O)Nc1nnc(S(=O)(=O)N2c3ccccc3CC2C)s1 (configuration not stated),–,–,–,14µM,–
Cc1ccc2nc(-c3ccc(NS(=O)(=O)c4ccc(F)c(F)c4)cc3)sc2c1,10µM[quencher],–,?,?,?
COc1cc(/C=C2\CC/C(=C\c3ccc(OCCO)c(OC)c3)C2=O)ccc1OCCO,–,–,–,14µM,?
N=C1Sc2ccccc2C2=NCCCN12,–,·,·,7.1µM,14µM
CSc1nc(SCCN(C)C)c2c3c(sc2n1)COC(C)(C)C3,–,–,–,–,–
O=C1N/C(=N\c2ccccn2)SC1Cc1ccccc1Cl (configuration not stated),–,0.71µM,1µM,–,–
CCN(Cc1ccccc1)c1ccc(/C=N/NC(=S)NC(C)C)cc1,?,1.3µM,1.3µM,–,–
CCOc1ccc(C(=O)N/N=C(/C)C2C(=O)c3ccccc3C2=O)cc1,–,1.12µM,2.82µM,1.78µM,–
CCC(=O)NC(c1cccs1)c1ccc2cccnc2c1O (configuration not stated),–,0.5µM,1.1µM,–,–
O=C(Nc1cccc(-c2csc(Nc3cccc(C(F)(F)F)c3)n2)c1)c1cc([N+](=O)[O-])cc(C(F)(F)F)c1,2.51µM[quencher],–,–,?,–
SMILES,Tau fluor cs,RORg inh,Gal4-VP16 FLuc,Tau fibril ThT,Tau FP inhib
Oc1cc2ccccc2cc1-c1n[nH]c(=S)o1,–,–,–,?,–
COCCCNC(=S)Nc1ccc(OC(F)F)cc1C,–,11µM,–,–,–
O=C(NC1CCCCC1)c1cc(C(=O)c2ccccc2Br)c[nH]1,–,–,–,–,–
COC(=O)c1ccc(NC(=O)CC2C(=O)N(c3cccc(C)c3)C(=O)N2Cc2ccco2)cc1 (configuration not stated),–,·,·,–,–
COc1ccc(NC(=O)c2c(NCc3ccc(OC)c(OC)c3OC)sc3c2CCC3)c(OC)c1,?,·,·,14.1µM,–
COCCNc1nc(CSc2ccccc2)nc2sc(C)c(C)c12,–,11µM,?,–,–
Cc1scc(C(=O)NNC(=S)NCC2CCCO2)c1-c1ccccc1 (configuration not stated),–,7.9µM,–,–,–
COc1cc(O)c(C(CC(=O)N2CCCCC2)c2ccc3c(c2)OCO3)c(OC)c1 (configuration not stated),–,14.1µM,–,–,–
Cc1cccc(/C(N)=N/OC(=O)c2ccc3c(c2)OCO3)c1,–,10µM,?,?,–
Nc1ccccc1Nc1ccccc1,–,12.6µM,–,?,–
CCOc1ccc(-c2nc(Cn3c(=O)cc(-c4ccccc4)c4c(C)nn(C)c43)c(C)o2)cc1OC,–,·,·,–,–
CC(C)(C)c1ccc(-c2cc(-c3ccccc3O)[nH]n2)cc1,·,?,7.1µM,·,·
